Measurements published in PubChem BioAssay (NCI).
The panel holds about 83,000 compounds, 20% with a hit somewhere; the sample as a whole holds those more often.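 Testing used 96-well plates and a 48-hour single-concentration exposure. Example: -40 means 40% of the starting cells died.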 Unmarked numbers belong to inactive results. Activity calls are given as the source filed them. The calls were made as follows: active = growth percent below 10; inactive = the rest.

Key:
Assay in all cases: NCI-60 one-dose screen, 48 h (100 = growth as untreated, 0 = no growth, -100 = all killed)
Conditions in all cases: 10 µM
[1] = test system: SR leukemia
[2] = test system: RPMI-8226 leukemia
[3] = test system: OVCAR-8 ovarian
[4] = test system: OVCAR-5 ovarian
[5] = test system: OVCAR-4 ovarian
[6] = test system: SK-OV-3 ovarian
[7] = test system: IGROV1 ovarian
[8] = test system: OVCAR-3 ovarian
[9] = test system: NCI/ADR-RES ovarian
[10] = test system: HS 578T breast

COc1ccc(NC(=O)CSc2nnc(-c3ccc4nc(-c5ccc(Cl)cc5)[nH]c4c3)o2)cc1
growth [1]: 43.5% | growth [2]: 56.5% | growth [3]: 14.1% | growth [4]: 79.9% | growth [5]: -2.09% (active) | growth [6]: 101% | growth [7]: 78.4% | growth [8]: 55.3% | growth [9]: 81.3%

N#Cc1c(NC(=O)c2ccc(C(F)(F)F)cc2)sc2c1CCC(=O)C2
growth [1]: 11.3% | growth [2]: 7.34% (active) | growth [3]: -32.3% (active) | growth [4]: -80.6% (active) | growth [5]: -24.6% (active) | growth [6]: -54.1% (active) | growth [7]: -79.3% (active) | growth [8]: -92.9% (active) | growth [9]: -44.8% (active)

Cc1cc(=O)oc2cc(OCCCCOc3ccc(/C=C/C(=O)Nc4cccc(Cl)c4)cc3)ccc12
growth [1]: 55.1% | growth [2]: 57.8% | growth [3]: 49.7% | growth [4]: 82.1% | growth [5]: -30.5% (active) | growth [6]: 119% | growth [7]: 103% | growth [8]: 27.6% | growth [10]: 29.5% | growth [9]: 45.7%

COc1ccc(CN2[C@@H](C(=O)NCc3ccc(C(=O)NO)cc3)Cc3c([nH]c4ccccc34)[C@@H]2C)cc1
growth [1]: 14.5% | growth [2]: 20.1% | growth [3]: 27.9% | growth [4]: 4.29% (active) | growth [5]: 40.1% | growth [6]: -8.39% (active) | growth [7]: 12.4% | growth [8]: 11.1% | growth [10]: -5.59% (active) | growth [9]: 68.8%

O=c1c2ccccc2nc(COc2ccccc2)n1/N=C/c1ccc(N2CCOCC2)cc1
growth [1]: 95.1% | growth [2]: 88.8% | growth [3]: 33.1% | growth [4]: 93.3% | growth [5]: 40.4% | growth [6]: 64.5% | growth [7]: 56.9% | growth [8]: 85.2% | growth [10]: 41.2% | growth [9]: 58.1%

Cc1cc(C)nc(/N=C(\N)Nc2ccc(S(=O)(=O)Nc3nc(C)cc(C)n3)cc2)n1
growth [1]: 99.8% | growth [2]: 98.9% | growth [3]: 107% | growth [4]: 119% | growth [5]: 111% | growth [6]: 106% | growth [7]: 106% | growth [8]: 112% | growth [10]: 103% | growth [9]: 110%

Cc1cc(=O)oc2cc(OCCCCOc3ccc(/C=C/C(=O)Nc4ccccc4[N+](=O)[O-])cc3)ccc12
growth [1]: 88% | growth [2]: 108% | growth [3]: 111% | growth [4]: 108% | growth [5]: 109% | growth [6]: 119% | growth [7]: 106% | growth [8]: 128% | growth [10]: 111% | growth [9]: 115%

Cc1noc2c(Cc3ccc([N+](=O)[O-])cc3)nn(CC(=O)N/N=C/c3ccc(Br)cc3)c(=O)c12
growth [1]: 97.6% | growth [2]: 91.2% | growth [3]: 48.9% | growth [4]: 96.9% | growth [5]: 17.9% | growth [6]: 86.2% | growth [7]: 95.9% | growth [8]: 50.1% | growth [10]: 41.5% | growth [9]: 88.5%

CN1C(=O)N(C)C2SC(N/N=C/c3ccc(F)cc3)=NC21 (stereo not drawn)
growth [1]: 11.7% | growth [2]: 77% | growth [3]: 66.8% | growth [4]: 77.9% | growth [5]: 77.2% | growth [6]: 61.8% | growth [7]: 46% | growth [8]: -41.9% (active) | growth [10]: 33.5% | growth [9]: 13%

CN1CCN(Cc2ccc(NC(=O)c3cncc(C#Cc4cnc5ccc(N[C@@H]6CCOC6)nn45)c3)cc2C(F)(F)F)CC1
growth [1]: -18.5% (active) | growth [2]: -24.1% (active) | growth [3]: -96.2% (active) | growth [4]: -91.6% (active) | growth [5]: -66.3% (active) | growth [6]: -83.1% (active) | growth [7]: -91.6% (active) | growth [8]: -90.3% (active) | growth [10]: -41% (active) | growth [9]: -77.5% (active)

COc1cnc2c(c1)C(=O)c1c-2n(CCCNCCO)c(=O)c2cc(OC)c(OC)cc12
growth [1]: 5.85% (active) | growth [2]: 4.21% (active) | growth [3]: 30.4% | growth [4]: 24% | growth [5]: 47.8% | growth [6]: 7.28% (active) | growth [7]: 27.2% | growth [8]: 3.13% (active) | growth [10]: 105% | growth [9]: 88%

Cc1ccc(-c2cc(C(=O)N=Nc3c(O)[nH]c4ccc(Br)cc34)c3ccccc3n2)cc1
growth [1]: 10.4% | growth [2]: 60.8% | growth [3]: 56.5% | growth [4]: 99.7% | growth [5]: 71.9% | growth [6]: 107% | growth [7]: 52.9% | growth [8]: 79.2% | growth [10]: 67.5% | growth [9]: 55%

COc1ccc2[nH]c(=O)c(CSc3ccc(Nc4nccc(-c5ccc(Cl)cc5)n4)cc3)cc2c1
growth [1]: 90.9% | growth [2]: 81.3% | growth [3]: 70.3% | growth [4]: 96.6% | growth [5]: 94.8% | growth [6]: 119% | growth [7]: 105% | growth [8]: 116% | growth [10]: 63.8% | growth [9]: 73.7%

Cc1ccc2nc(-c3ccc(-c4nnc(SCC(=O)Nc5ccc(Cl)cc5)o4)cc3)[nH]c2c1
growth [1]: 21.8% | growth [2]: 43.2% | growth [3]: -11.8% (active) | growth [4]: 63.1% | growth [5]: 4.47% (active) | growth [6]: 79.3% | growth [7]: 37.8% | growth [8]: 24% | growth [9]: 23.2%

CN1CCCN(Cc2ccc(C(=O)Nc3cccc(Nc4ccc5c(O)cccc5n4)c3)cc2C(F)(F)F)CC1
growth [1]: 11.4% | growth [2]: 2.61% (active) | growth [3]: -22% (active) | growth [4]: -82.1% (active) | growth [5]: -43.5% (active) | growth [6]: -58.9% (active) | growth [7]: -78.9% (active) | growth [8]: -35.8% (active) | growth [10]: -41.2% (active) | growth [9]: 37.7%

O=C(Cn1nc(-c2ccccc2)ccc1=O)NN1C(=O)c2ccccc2C1=O
growth [1]: 91.4% | growth [2]: 95.7% | growth [3]: 81.9% | growth [4]: 120% | growth [5]: 94.7% | growth [6]: 117% | growth [7]: 124% | growth [8]: 125% | growth [9]: 91.2%

NS(=O)(=O)c1ccc(NC(=O)CSc2ccc(-c3ccccc3)nn2)c(Br)c1
growth [1]: 85.9% | growth [2]: 83% | growth [3]: 38.3% | growth [4]: 90.4% | growth [5]: 53.8% | growth [6]: 98.7% | growth [7]: 93.8% | growth [8]: 24.9% | growth [9]: 81.6%

Cc1noc2c(Cc3ccccc3)nn(CC(=O)N/N=C/c3ccc(Cl)cc3)c(=O)c12
growth [1]: 104% | growth [2]: 75.5% | growth [3]: 8% (active) | growth [4]: 66% | growth [5]: -59.5% (active) | growth [6]: 33.9% | growth [7]: 41% | growth [8]: -31.8% (active) | growth [9]: 53.2%

O=c1cc(-c2ccccc2)oc2cc(OCCCCNCc3ccccc3)cc(O)c12
growth [1]: -29.7% (active) | growth [2]: -22.6% (active) | growth [3]: 52.6% | growth [4]: 92.1% | growth [5]: 34.7% | growth [6]: 61.1% | growth [7]: 63.8% | growth [8]: 64.3% | growth [10]: 39.6% | growth [9]: -68.4% (active)

C=C1CCC2C3(C)COC(c4ccccc4F)OC3CCC2(C)C1C/C=C1/C(=O)OCC1O (stereo not drawn)
growth [1]: 11.6% | growth [2]: 13.4% | growth [3]: -54.3% (active) | growth [4]: -42.8% (active) | growth [5]: 22.2% | growth [6]: 26.3% | growth [7]: -45.8% (active) | growth [8]: -79.1% (active) | growth [10]: -0.635% (active) | growth [9]: -23% (active)

O=C(CSc1nnc(-c2c[nH]c3ccccc23)n1-c1ccccc1)Nc1ccc(C(=O)/C=C/c2ccccc2Cl)cc1
growth [1]: 71.6% | growth [2]: 40.3% | growth [3]: 61.7% | growth [4]: 101% | growth [5]: 79.1% | growth [6]: 95.2% | growth [7]: 95.1% | growth [8]: 80.6% | growth [10]: 86.4% | growth [9]: 92.4%

Cc1ccc(/C=C/C(=O)c2ccc(NC(=O)CSc3nnc(-c4c[nH]c5ccccc45)n3-c3ccccc3)cc2)cc1
growth [1]: 72.4% | growth [2]: 4.29% (active) | growth [3]: 96.4% | growth [4]: 103% | growth [5]: 85.2% | growth [6]: 106% | growth [7]: 93.1% | growth [8]: 83.2% | growth [10]: 83.8% | growth [9]: 93.6%

Cc1ccc(/C=C/C(=O)c2ccc(S(=O)(=O)NCCNc3nc(Nc4ccc(F)cc4)nc(N(C)C)n3)cc2)cc1
growth [1]: 1.14% (active) | growth [2]: 4.72% (active) | growth [3]: 3.72% (active) | growth [4]: 39.2% | growth [5]: 21.8% | growth [6]: 94.7% | growth [7]: 52.1% | growth [8]: -55.9% (active) | growth [10]: 68.8% | growth [9]: 14.7%

COc1ccc(C(=O)CSc2nnc(-c3c[nH]c4ccccc34)n2-c2ccccc2)cc1
growth [1]: 79.7% | growth [2]: 72.7% | growth [3]: 15.5% | growth [4]: 77.4% | growth [5]: 0.569% (active) | growth [6]: 66.3% | growth [7]: 60.5% | growth [8]: 53.6% | growth [9]: 16.3%

Cc1ccc(-c2nc(Nc3ccc(C)c(S(N)(=O)=O)c3)c3ccccc3n2)cc1
growth [1]: 3.79% (active) | growth [2]: 87% | growth [3]: 45.9% | growth [4]: 94% | growth [5]: 70.1% | growth [6]: 125% | growth [7]: 87.5% | growth [8]: 57% | growth [10]: 102% | growth [9]: 60.3%

Nc1nc(Nc2ccc(Cl)cc2)nn1Cc1cccc(Br)c1
growth [1]: 30.6% | growth [2]: 29.1% | growth [3]: 54.9% | growth [4]: 49.7% | growth [5]: 46.8% | growth [6]: 47.2% | growth [7]: 13% | growth [8]: 47.7% | growth [10]: 18.2% | growth [9]: 25.7%
